Columns and labels:
Test in all cases: DAPPL (digital affinity profiling via proximity ligation, sequencing); 10 mM Tris-HCl pH 7.5, 50 mM NaCl, 1 mM DTT, 4% glycerol, room temperature, 30 min; GST-TFs on glutathione beads, 16-mer random dsDNA library, 0.1% formaldehyde crosslink after washing; high values mean tight binding
FEV = target: T1, FEV (Homo sapiens, UniProt Q99581 1-238); details: protein: recombinant; tags: N-terminal GST; dsDNA, one strand shown
T1 sequence: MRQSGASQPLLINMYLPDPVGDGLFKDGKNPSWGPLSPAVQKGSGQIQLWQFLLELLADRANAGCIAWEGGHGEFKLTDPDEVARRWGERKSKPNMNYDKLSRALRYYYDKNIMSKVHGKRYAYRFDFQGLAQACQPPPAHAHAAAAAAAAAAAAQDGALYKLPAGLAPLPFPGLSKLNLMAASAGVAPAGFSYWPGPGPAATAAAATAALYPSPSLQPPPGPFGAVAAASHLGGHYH
How it was run: (§1)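 A tag-only sample was pooled with DNA-barcoded human transcription factors that had been expressed in yeast as GST fusions and captured on glutathione beads. The pools were incubated for 30 min at room temperature with 200 nmole of a random double-stranded 16-mer DNA library in Tris/NaCl/DTT/glycerol buffer, then washed, crosslinked with 0.1% formaldehyde, proximity-ligated (BsaI/T4 ligase, 1 h, 37 °C), PCR-amplified and sequenced on an Illumina NextSeq500. Binding signal is each hexamer's read frequency for a factor divided by its frequency for the tag-only sample.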

ETV5 = ETV5 (Homo sapiens, UniProt P41161 1-510); details: protein: recombinant; tags: N-terminal GST; dsDNA, one strand shown
Chain of ETV5 (P41161 whole entry): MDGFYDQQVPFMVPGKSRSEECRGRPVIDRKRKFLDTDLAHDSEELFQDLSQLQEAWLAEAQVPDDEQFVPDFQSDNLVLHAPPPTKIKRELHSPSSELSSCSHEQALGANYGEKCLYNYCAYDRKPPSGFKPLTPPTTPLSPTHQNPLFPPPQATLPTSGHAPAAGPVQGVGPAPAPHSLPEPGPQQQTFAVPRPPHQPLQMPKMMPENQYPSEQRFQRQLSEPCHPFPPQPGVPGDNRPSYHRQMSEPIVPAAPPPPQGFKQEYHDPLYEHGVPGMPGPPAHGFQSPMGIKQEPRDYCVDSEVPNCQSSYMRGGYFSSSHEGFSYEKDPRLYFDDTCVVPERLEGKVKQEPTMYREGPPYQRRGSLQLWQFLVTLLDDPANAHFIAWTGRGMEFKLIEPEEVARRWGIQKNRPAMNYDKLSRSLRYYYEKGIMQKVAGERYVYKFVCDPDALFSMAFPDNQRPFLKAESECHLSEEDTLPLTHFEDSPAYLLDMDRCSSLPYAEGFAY
How it was run: as §1

HSF1 = HSF1 (Homo sapiens, UniProt Q00613 1-529); details: protein: recombinant; tags: N-terminal GST; chain copies: 3; dsDNA, one strand shown
Chain of HSF1 (Q00613 whole entry): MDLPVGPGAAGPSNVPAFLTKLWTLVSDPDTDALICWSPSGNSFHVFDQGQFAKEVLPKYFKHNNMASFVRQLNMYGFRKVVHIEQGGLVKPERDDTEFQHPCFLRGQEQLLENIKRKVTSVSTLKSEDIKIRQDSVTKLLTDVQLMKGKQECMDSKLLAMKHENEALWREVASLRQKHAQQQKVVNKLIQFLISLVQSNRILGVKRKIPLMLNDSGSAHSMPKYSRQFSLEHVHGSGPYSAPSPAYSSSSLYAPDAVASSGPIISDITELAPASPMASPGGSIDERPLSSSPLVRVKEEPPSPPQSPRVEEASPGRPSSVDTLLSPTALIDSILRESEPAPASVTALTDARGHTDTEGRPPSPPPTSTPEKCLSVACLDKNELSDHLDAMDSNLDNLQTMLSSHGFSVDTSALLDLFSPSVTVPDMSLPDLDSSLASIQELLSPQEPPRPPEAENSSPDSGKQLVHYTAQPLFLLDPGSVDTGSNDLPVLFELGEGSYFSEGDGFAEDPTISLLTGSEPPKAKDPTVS
How it was run: as §1

SPIC = target: T2, SPIC (Homo sapiens, UniProt Q8N5J4 1-248); details: protein: recombinant; tags: N-terminal GST; dsDNA, one strand shown
T2 sequence: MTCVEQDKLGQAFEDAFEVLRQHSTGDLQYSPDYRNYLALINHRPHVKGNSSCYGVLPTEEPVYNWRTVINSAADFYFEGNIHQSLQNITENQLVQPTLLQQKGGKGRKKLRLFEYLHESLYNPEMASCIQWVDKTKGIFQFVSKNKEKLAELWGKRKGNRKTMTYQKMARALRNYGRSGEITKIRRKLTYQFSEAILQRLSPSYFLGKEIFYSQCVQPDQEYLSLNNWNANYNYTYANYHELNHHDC
How it was run: as §1

ELF4 = ELF4 (Homo sapiens, UniProt Q99607 1-663); details: protein: recombinant; tags: N-terminal GST; dsDNA, one strand shown
Chain of ELF4 (Q99607 whole entry): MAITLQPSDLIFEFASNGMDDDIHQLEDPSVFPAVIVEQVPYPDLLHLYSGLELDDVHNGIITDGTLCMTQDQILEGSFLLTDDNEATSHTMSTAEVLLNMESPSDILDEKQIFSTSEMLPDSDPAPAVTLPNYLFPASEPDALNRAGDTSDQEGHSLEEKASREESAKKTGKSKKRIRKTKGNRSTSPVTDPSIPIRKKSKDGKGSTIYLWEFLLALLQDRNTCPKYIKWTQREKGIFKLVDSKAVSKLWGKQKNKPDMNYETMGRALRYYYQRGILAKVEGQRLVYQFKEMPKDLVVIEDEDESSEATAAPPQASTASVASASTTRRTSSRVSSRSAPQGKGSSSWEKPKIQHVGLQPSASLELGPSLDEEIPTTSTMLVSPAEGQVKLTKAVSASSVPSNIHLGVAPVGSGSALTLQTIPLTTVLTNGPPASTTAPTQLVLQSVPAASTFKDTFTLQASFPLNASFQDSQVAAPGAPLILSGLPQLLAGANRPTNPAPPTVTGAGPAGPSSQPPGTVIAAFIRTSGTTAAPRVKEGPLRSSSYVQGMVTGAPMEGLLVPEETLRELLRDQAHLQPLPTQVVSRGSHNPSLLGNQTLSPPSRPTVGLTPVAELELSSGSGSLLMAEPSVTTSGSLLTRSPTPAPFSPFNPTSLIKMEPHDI
How it was run: as §1

ELK4 = target: T3, ELK4 (Homo sapiens, UniProt P28324-2 1-405); details: protein: recombinant; tags: N-terminal GST; dsDNA, one strand shown
T3 sequence: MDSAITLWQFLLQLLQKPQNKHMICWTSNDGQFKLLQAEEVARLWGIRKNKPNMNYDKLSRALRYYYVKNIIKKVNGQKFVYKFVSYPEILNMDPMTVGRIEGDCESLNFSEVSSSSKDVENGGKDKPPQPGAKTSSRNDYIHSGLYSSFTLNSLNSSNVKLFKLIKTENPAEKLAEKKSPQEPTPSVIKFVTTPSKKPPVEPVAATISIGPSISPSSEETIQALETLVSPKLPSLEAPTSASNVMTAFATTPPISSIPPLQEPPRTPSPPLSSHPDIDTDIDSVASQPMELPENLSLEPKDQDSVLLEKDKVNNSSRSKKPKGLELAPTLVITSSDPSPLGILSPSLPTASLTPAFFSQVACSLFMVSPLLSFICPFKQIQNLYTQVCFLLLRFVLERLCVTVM
How it was run: as §1

ETV2 = target: T4, ETV2 (Homo sapiens, UniProt O00321 1-342); details: protein: recombinant; tags: N-terminal GST; dsDNA, one strand shown
T4 sequence: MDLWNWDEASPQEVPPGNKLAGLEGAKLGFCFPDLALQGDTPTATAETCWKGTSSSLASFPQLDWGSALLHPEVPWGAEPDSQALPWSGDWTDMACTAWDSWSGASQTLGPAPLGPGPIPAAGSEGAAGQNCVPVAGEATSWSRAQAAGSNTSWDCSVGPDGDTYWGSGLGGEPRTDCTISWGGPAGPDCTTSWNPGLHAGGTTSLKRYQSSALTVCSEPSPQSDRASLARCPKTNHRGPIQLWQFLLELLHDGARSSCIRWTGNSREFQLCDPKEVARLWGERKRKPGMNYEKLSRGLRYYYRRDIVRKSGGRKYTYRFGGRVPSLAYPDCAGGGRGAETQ
How it was run: as §1

ELF3 = target: T5, ELF3 (Homo sapiens, UniProt P78545 1-371); details: protein: recombinant; tags: N-terminal GST; dsDNA, one strand shown
T5 sequence: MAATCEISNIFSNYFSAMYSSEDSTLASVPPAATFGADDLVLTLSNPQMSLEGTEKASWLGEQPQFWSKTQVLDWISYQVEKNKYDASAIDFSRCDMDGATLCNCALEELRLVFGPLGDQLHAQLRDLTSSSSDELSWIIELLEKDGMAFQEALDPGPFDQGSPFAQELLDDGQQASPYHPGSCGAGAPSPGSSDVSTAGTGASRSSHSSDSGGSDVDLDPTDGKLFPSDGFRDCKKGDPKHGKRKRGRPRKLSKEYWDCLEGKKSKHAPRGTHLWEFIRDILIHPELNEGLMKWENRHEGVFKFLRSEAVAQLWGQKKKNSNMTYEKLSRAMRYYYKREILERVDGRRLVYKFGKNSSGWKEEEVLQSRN
How it was run: as §1

CRX = CRX (Homo sapiens, UniProt O43186 1-299); details: protein: recombinant; tags: N-terminal GST; dsDNA, one strand shown
Chain of CRX (O43186 whole entry): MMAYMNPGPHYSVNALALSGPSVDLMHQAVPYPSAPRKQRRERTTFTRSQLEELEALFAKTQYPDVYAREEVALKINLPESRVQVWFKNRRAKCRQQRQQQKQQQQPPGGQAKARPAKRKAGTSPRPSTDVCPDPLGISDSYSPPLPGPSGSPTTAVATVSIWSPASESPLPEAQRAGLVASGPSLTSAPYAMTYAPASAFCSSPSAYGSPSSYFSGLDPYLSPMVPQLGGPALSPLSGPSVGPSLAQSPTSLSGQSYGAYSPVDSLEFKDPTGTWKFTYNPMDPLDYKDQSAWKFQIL
How it was run: as §1

ETV1 = ETV1 (Homo sapiens, UniProt P50549 1-477); details: protein: recombinant; tags: N-terminal GST; dsDNA, one strand shown
Chain of ETV1 (P50549 whole entry): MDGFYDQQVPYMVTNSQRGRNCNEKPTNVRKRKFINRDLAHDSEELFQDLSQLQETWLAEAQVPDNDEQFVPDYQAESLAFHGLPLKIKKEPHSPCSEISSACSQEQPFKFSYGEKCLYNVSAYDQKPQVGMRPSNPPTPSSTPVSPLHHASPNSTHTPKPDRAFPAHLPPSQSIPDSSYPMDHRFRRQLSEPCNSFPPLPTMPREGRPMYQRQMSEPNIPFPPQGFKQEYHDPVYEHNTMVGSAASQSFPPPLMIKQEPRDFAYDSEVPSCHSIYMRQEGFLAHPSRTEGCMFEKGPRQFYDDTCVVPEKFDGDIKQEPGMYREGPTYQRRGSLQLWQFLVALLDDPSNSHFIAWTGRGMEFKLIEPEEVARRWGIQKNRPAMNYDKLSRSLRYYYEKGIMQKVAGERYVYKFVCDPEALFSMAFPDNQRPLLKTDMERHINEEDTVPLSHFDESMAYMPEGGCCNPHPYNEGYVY
How it was run: as §1

ERF = target: T6, ERF (Homo sapiens, UniProt P50548 1-548); details: protein: recombinant; tags: N-terminal GST; dsDNA, one strand shown
T6 sequence: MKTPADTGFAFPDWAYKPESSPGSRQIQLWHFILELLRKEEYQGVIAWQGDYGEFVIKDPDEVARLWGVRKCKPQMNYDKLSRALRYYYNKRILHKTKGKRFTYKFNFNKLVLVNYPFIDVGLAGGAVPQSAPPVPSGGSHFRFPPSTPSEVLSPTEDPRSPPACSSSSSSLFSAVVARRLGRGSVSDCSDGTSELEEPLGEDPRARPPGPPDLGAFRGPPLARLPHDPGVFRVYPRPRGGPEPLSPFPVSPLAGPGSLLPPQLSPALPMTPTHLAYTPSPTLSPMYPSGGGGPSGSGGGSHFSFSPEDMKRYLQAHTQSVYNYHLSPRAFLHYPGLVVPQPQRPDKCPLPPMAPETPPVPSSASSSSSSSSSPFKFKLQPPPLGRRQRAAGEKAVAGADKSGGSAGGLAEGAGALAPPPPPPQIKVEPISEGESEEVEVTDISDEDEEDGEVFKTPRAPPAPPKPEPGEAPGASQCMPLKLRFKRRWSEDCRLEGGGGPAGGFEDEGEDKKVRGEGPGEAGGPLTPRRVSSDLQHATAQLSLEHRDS
How it was run: as §1

ETV3L = target: T7, ETV3L (Homo sapiens, UniProt Q6ZN32 1-361); details: protein: recombinant; tags: N-terminal GST; dsDNA, one strand shown
T7 sequence: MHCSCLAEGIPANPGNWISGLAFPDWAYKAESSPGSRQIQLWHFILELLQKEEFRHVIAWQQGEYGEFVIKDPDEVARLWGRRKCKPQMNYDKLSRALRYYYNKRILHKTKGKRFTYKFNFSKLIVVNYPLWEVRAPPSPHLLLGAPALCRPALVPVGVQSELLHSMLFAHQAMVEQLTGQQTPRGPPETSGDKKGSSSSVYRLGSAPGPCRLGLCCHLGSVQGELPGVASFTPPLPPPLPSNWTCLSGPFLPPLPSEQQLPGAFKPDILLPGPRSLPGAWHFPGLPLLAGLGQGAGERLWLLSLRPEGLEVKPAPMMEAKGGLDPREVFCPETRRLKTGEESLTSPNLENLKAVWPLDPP
How it was run: as §1

ETS2 = target: T8, ETS2 (Homo sapiens, UniProt P15036 1-469); details: protein: recombinant; tags: N-terminal GST; dsDNA, one strand shown
T8 sequence: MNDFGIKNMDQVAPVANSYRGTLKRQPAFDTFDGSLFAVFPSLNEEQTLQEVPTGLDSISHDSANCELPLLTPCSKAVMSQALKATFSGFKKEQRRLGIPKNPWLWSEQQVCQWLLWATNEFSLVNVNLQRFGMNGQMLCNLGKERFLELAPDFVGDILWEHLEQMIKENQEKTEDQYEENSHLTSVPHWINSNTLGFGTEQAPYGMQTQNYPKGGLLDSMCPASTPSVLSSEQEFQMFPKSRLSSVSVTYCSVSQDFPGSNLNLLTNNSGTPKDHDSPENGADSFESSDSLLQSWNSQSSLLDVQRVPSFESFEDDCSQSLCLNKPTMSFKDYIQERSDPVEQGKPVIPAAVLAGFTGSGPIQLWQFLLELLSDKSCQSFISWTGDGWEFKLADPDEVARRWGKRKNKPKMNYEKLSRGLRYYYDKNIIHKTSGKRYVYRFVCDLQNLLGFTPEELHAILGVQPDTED
How it was run: as §1

SPDEF = target: T9, SPDEF (Homo sapiens, UniProt O95238 1-335); details: protein: recombinant; tags: N-terminal GST; dsDNA, one strand shown
T9 sequence: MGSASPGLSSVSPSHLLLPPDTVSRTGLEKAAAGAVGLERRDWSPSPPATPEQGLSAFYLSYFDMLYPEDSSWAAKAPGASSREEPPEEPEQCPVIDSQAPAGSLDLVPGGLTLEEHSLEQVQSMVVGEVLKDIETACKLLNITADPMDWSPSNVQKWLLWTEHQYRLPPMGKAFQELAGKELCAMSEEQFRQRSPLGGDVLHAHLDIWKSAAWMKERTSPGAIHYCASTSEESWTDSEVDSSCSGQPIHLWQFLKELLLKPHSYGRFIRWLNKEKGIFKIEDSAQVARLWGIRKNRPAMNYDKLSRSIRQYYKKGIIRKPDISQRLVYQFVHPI
How it was run: as §1

ETV7 = target: T10, ETV7 (Homo sapiens, UniProt Q9Y603 1-341); details: protein: recombinant; tags: N-terminal GST; dsDNA, one strand shown
T10 sequence: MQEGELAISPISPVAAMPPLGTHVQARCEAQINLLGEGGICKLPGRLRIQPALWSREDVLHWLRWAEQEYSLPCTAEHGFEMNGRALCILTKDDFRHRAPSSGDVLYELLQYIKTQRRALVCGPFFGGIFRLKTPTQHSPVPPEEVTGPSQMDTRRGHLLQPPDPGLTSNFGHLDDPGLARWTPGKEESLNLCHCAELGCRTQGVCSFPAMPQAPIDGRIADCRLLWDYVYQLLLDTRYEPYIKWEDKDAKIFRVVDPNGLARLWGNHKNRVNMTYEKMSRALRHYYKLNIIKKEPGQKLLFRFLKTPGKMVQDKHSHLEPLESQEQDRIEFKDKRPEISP
How it was run: as §1

ELF5 = target: T11, ELF5 (Homo sapiens, UniProt Q9UKW6-2 1-255); details: protein: recombinant; tags: N-terminal GST; dsDNA, one strand shown
T11 sequence: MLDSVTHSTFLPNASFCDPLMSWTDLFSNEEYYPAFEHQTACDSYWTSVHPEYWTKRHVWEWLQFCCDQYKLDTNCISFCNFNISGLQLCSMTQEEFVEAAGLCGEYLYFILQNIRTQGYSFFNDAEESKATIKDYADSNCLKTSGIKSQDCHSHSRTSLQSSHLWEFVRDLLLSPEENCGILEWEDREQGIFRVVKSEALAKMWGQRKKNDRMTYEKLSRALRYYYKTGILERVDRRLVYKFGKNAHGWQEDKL
How it was run: as §1

ETV3 = target: T12, ETV3 (Homo sapiens, UniProt P41162-2 1-143); details: protein: recombinant; tags: N-terminal GST; dsDNA, one strand shown
T12 sequence: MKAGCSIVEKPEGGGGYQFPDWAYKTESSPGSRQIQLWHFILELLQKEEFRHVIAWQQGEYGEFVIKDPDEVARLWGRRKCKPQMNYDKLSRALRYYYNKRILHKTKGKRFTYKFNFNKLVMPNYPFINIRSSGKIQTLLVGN
How it was run: as §1

ETV6 = ETV6 (Homo sapiens, UniProt P41212 1-452); details: protein: recombinant; tags: N-terminal GST; dsDNA, one strand shown
Chain of ETV6 (P41212 whole entry): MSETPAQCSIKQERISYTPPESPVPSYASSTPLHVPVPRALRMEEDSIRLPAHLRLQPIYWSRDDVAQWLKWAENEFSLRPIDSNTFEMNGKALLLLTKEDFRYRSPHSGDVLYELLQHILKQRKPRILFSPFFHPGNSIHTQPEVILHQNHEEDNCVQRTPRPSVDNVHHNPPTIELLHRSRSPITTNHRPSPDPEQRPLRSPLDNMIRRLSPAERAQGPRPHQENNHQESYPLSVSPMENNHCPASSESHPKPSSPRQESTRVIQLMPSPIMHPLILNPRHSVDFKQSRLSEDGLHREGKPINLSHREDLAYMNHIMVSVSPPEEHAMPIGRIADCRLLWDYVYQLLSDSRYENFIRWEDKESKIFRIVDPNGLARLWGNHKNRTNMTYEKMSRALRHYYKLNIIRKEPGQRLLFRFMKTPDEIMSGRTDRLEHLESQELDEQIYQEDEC
How it was run: as §1

TAATGA
binding signal (FEV): 1.12 fold enrichment (6-mer frequency, TF over GST control)
binding signal (ETV5): 1.12 fold enrichment (6-mer frequency, TF over GST control)
binding signal (HSF1): 1.37 fold enrichment (6-mer frequency, TF over GST control)
binding signal (SPIC): 1.11 fold enrichment (6-mer frequency, TF over GST control)
binding signal (ELF4): 1.17 fold enrichment (6-mer frequency, TF over GST control)
binding signal (ELK4): 1.12 fold enrichment (6-mer frequency, TF over GST control)
binding signal (ETV2): 1.13 fold enrichment (6-mer frequency, TF over GST control)
binding signal (ELF3): 1.12 fold enrichment (6-mer frequency, TF over GST control)
binding signal (CRX): 1.7 fold enrichment (6-mer frequency, TF over GST control)
binding signal (ETV1): 1.19 fold enrichment (6-mer frequency, TF over GST control)
binding signal (ERF): 1.26 fold enrichment (6-mer frequency, TF over GST control)
binding signal (ETV3L): 1.24 fold enrichment (6-mer frequency, TF over GST control)
binding signal (ETS2): 1.2 fold enrichment (6-mer frequency, TF over GST control)
binding signal (SPDEF): 1.11 fold enrichment (6-mer frequency, TF over GST control)
binding signal (ETV7): 1.18 fold enrichment (6-mer frequency, TF over GST control)
binding signal (ELF5): 1.12 fold enrichment (6-mer frequency, TF over GST control)
binding signal (ETV3): 1.1 fold enrichment (6-mer frequency, TF over GST control)
binding signal (ETV6): 1.21 fold enrichment (6-mer frequency, TF over GST control)

Source: PMC7862700, “An all-to-all approach to the identification of sequence-specific readers for epigenetic DNA modifications on cytosine”
